A selection: hits, their analogues and other compounds. The true share with any hit is near 1.3%.
beta cell repl = inducers of beta-cell replication in MIN6 cells | proliferation, % at 10 µM | AID 2380 | 330,000 compounds, 0.29% hits | MIN6 cells proliferation, ATPlite luminescence, 48 h; cells starved in 0.2% serum; 100% = growth in 10% serum;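 active = compounds whose signal lies at least 3.5 SD above the mean of all wells on their plate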;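 also: 0% = DMSO-treated cells in low-serum medium and 100% = 10% serum control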
PREPL inh = inhibitors of human prolyl oligopeptidase-like enzyme PREPL. inhibition, % at 5.96 µM. 320,000 compounds, 0.68% hits. Q4J6C6. recombinant PREPL, fluorescence polarization activity-based probe; in the data active = inhibition above about 43%;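 also: 0% = enzyme with DMSO and 100% = wells lacking enzyme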
RAD52 inh = inhibitors of human RAD52 DNA annealing; inhibition, % at 18.7 µM; AID 651710; P43351; 360,000 compounds, 0.46% hits; recombinant RAD52 DNA annealing, FRET fluorescence;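 active = every replicate showing at least 50% inhibition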
UBC13 polyUb = inhibitors of human UBC13 polyubiquitin chain formation | TR-FRET | inhibition, % at 20 µM | 330,000 compounds, 0.47% hits | AID 485273; in the data active = inhibition above about 45%, passing the limit was not always enough
RAD54 branch = RAD54 (human) branch migration inhibition; Q92698; RAD54 Holliday junction branch migration, FAM/BHQ fluorescence; inhibition, % at 10.4 µM; 360,000 compounds, 0.14% hits;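 active = mean normalized replicate activity at least 40 and at least half of replicates scoring 40 or more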;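 also: 0% = median of neutral control wells and 100% = median of positive control wells; inhibitors cause a drop in the FAM fluorescence signal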
Target sequence (Q92698 whole entry, looked up): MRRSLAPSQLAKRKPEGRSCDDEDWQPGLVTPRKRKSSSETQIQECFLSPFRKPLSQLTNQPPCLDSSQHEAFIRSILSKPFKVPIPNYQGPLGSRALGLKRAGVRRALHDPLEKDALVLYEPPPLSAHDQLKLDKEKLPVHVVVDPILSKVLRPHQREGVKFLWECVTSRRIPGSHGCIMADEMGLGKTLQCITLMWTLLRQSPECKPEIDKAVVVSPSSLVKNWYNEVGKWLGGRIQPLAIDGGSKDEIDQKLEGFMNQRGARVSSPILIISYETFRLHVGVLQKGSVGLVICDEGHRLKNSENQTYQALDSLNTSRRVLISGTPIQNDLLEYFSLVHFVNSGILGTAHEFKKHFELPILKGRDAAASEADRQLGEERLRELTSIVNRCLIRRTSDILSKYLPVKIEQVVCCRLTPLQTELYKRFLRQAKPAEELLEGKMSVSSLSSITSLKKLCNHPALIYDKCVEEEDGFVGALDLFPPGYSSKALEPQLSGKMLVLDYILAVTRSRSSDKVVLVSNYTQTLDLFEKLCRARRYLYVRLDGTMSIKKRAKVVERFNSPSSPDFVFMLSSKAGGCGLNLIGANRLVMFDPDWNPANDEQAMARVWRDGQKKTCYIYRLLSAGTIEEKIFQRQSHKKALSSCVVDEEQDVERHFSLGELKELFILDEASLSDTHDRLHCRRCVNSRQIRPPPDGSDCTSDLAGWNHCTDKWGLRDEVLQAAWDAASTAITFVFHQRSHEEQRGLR
FID counter = counter-screen for HCV NS3 helicase inhibitors: DNA intercalator displacement. AID 1845. DNA fluorescent intercalator displacement, fluorescence. 290,000 compounds, 0.17% hits. inhibition, % at 7.9 µM; in the data active = inhibition above about 37%;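 also: 0% = vehicle and 100% = reference compound; higher means more ethidium bromide displaced from hairpin DNA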
* hit, by the source's call; i = inactive; ? = inconclusive; · = not tested or not shown.

SMILES	beta cell repl	PREPL inh	RAD52 inh	UBC13 polyUb	RAD54 branch	FID counter
C[C@@H]1CN([C@@H](C)CO)C(=O)c2cc(NS(=O)(=O)c3ccccc3)ccc2O[C@@H](C)CCCCO[C@@H]1CN(C)Cc1ccc(C(F)(F)F)cc1	·	·	4	·	0	·
Brc1ccc2c(c1)-c1ccccc1C1=NCCN12	·	·	35	·	81*	·
O=C(NCCN1CCOCC1)c1ccc(/C=C2\Sc3ccccc3N(Cc3ccccc3F)C2=O)cc1	-5	10	-14	12	-1	1
CCS(=O)(=O)N1CCC2(CC1)CN(C(=O)c1ccc(F)cc1)[C@@H](CO)c1[nH]c3cc(OC)ccc3c12	·	·	1	·	·	·
CCCN(CCC)CCNC(=O)c1cc2c(=O)n(C)c3ccccc3c2n1C	-1	-49	26	38	55*	11
CCCCN(C)CCCNC(=O)CN1N=C(c2ccc(Cl)cc2)CCC1=O	-1	3	-16	-1	-10	8
CO[C@@H]1CN(C)C(=O)c2ccc(NC(=O)Nc3c(C)noc3C)cc2OC[C@H](C)N(C)C[C@@H]1C	·	·	-4	·	-9	·
COc1ccc2c3c(n(C)c2c1)[C@H](CO)NCC31CN(Cc2cc(-c3ccccc3)on2)C1	·	·	80*	·	·	·
CCC[n+]1c2ccccc2cc2ccccc21	-5	11	8	4	3	38*
CC(C)C(NC(=O)c1ccc(C(C)(C)C)cc1)C(=O)NCC(c1ccccc1)N(C)C (stereo not given)	-3	3	13	8	·	37*
CC=Cc1ccc2n(c1=O)C[C@@H]1[C@@H](CO)[C@H](C(=O)NC3CCC3)N(S(C)(=O)=O)[C@H]21 (mixture of isomers)	·	·	1	·	7	·
CC(=O)N(C)C[C@@H]1Oc2cc(C#Cc3cccnc3)ccc2S(=O)(=O)N([C@H](C)CO)C[C@H]1C	·	·	-6	·	2	·
COc1cccc(NC(=O)C[C@H]2CC[C@@H]3[C@H](COc4ccc(NC(=O)C5CCCCC5)cc4C(=O)N3C)O2)c1	·	·	-2	·	-3	·
O=C(NC[C@H]1CC[C@H]2[C@H](CN2Cc2cccc(Cl)c2)O1)C1CCC1	·	·	67*	·	·	·
COc1ccc(CCn2c(=N)c(C(=O)NCCN3CCOCC3)cc3c(=O)n4ccccc4nc32)cc1OC	-1	13	41	-8	?	44*
CN(C)CC(=O)N1CCCCN2[C@H](CO)[C@H](c3ccc(/C=C/c4ccccc4)cc3)[C@H]2C1	·	·	62*	·	38	·
CN1CCN(c2nc(-c3ccc(Cl)cc3Cl)nc3ccccc23)CC1	-4	-1	-2	4	4	5
Cc1ccccc1S(=O)(=O)NNC(=O)C(=O)NNc1ccccn1	-1	13	·	4	-1	-5
CCN1[C@@H]2c3ccc(C4=CCCCC4)c(=O)n3C[C@H]1[C@H](CO)[C@H]2C(=O)NCCOC	·	·	9	·	16	·
C[C@H](CO)N1C[C@H](C)[C@H](CN(C)Cc2ccc3c(c2)OCO3)OCCCC[C@H](C)Oc2ccc(NC(=O)Nc3ccccc3)cc2C1=O	·	·	56*	·	-4	·
Cc1ccc(NC(=O)c2ccc(NCCCN3CCC(C)CC3)c([N+](=O)[O-])c2)cc1F	-5	-10	21	-4	·	41*
COc1ccccc1NC(=O)N1CC[C@@H]2[C@H]1c1cc(C#Cc3ccc(F)cc3)ccc1N(C)[C@@H]2CO	·	·	70*	·	6	·
C[C@H](CO)N1C[C@H](C)[C@@H](CN(C)Cc2ccc(-c3ccccc3)cc2)Oc2ccc(NC(=O)Cc3cn(C)c4ccccc34)cc2C1=O	·	·	29	·	·	·
C#CCOCCOCCOCCNc1nc(N2CCN(C(=O)CCCCCCCCCCNC(=O)[C@H]([C@@H](C)CC)n3cc(CCCCN=C(N)N)nn3)CC2)nc(N2CCN(C(=O)CCCCCCCCCCNC(=O)[C@H](CCCCN)n3cc(C[C@@H](C)CC)nn3)CC2)n1	-8	57*	·	122*	·	·
Cc1cc2oc(=O)c(CC(=O)NCCCN(C)C)c(C)c2c2occ(C(C)(C)C)c12	-7	23	·	43	·	37*
Cc1ccc2c(=O)c(C(=O)NCc3cccs3)c[nH]c2c1	0	74*	-9	1	-5	0
c1cc2c3c(cccc3c1)NC1(CCCCCC1)N2	-6	52*	·	-28	-1	3
CC(NCC(O)COc1ccc2ccccc2c1)c1ccccc1 (stereo not given)	-7	-20	18	9	6	20
CCOc1cccc(/C=N/Nc2nc(N3CCCC3)nc(N3CCCC3)n2)c1O	-4	50*	-16	-9	-9	-14
